Experimental data: PubChem BioAssay AID1159580 (chemical genetic matrix, 2015)
Out of some 5,500 compounds screened, about 2,000 (36%) were called active. Another 18% or so got no clear call; they are omitted. Cut-off read from the data, not from the text of the source: active = normalized growth mostly below about 0.91 (no sharp cut-off); inconclusive = no clear call, values can overlap the other calls; inactive = mostly above about 0.92. The list shows a part of the results.

Test: chemical genetic growth profiling, strain panel (AID 1159580);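 note: tested at 20 µM; growth read once vehicle control cultures reached saturation at 30 °C; 1 = growth at the plate median or of vehicle wells; lower values mean less growth of the strain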
Conditions: growth OD

Measured: normalized growth

O=c1c(O)cc([C@H]2Oc3cc(O)cc(O)c3C[C@H]2O)cc2c([C@H]3Oc4cc(O)cc(O)c4C[C@H]3O)cc(O)c(O)c12
inactive: S. cerevisiae deletion strains, locus YJR066W, strain TOR1, hits give low values 0.921 | S. cerevisiae deletion strains, locus YKL009W, strain mrt4, hits give low values 1.09 | S. cerevisiae deletion strains, locus YKL068W, hits give low values 1.01 | S. cerevisiae deletion strains, locus YKL160W, strain elf1, hits give low values 1.01 | S. cerevisiae deletion strains, locus YKL190W, strain CNB1, hits give low values 1.02 | S. cerevisiae deletion strains, locus YKR001C, strain vps1, hits give low values 1.02 | S. cerevisiae deletion strains, locus YKR026C, strain gcn3, hits give low values 0.987 | S. cerevisiae deletion strains, locus YKR091W, strain srl3, hits give low values 1.03 | S. cerevisiae deletion strains, locus YLL001W, strain dnm1, hits give low values 1.03 | S. cerevisiae deletion strains, locus YLL026W, hits give low values 1.04 | S. cerevisiae deletion strains, locus YLL041C, strain sdh2, hits give low values 1.03 | S. cerevisiae deletion strains, locus YLR027C, strain aat2, hits give low values 1.02 | S. cerevisiae deletion strains, locus YLR039C, strain RIC1, hits give low values 1.15 | S. cerevisiae deletion strains, locus YLR058C, strain SHM2, hits give low values 1 | S. cerevisiae deletion strains, locus YLR102C, strain apc9, hits give low values 1.02 | S. cerevisiae deletion strains, locus YLR113W, strain HOG1, hits give low values 1.03 | S. cerevisiae deletion strains, locus YLR221C, strain rsa3, hits give low values 1.03 | S. cerevisiae deletion strains, locus YLR258W, strain gsy2, hits give low values 1.02 | S. cerevisiae deletion strains, locus YLR262C, strain YPT6 (second series), hits give low values 1.06 | S. cerevisiae deletion strains, locus YLR262C, strain YPT6, hits give low values 1.19 | S. cerevisiae deletion strains, locus YLR268W, strain sec22, hits give low values 1.03 | S. cerevisiae deletion strains, locus YLR320W, strain mms22, hits give low values 1.07 | S. cerevisiae deletion strains, locus YLR342W, strain FKS1 (second series), hits give low values 1.01 | S. cerevisiae deletion strains, locus YLR342W, strain FKS1, hits give low values 1.01 | S. cerevisiae deletion strains, locus YLR357W, strain rsc2, hits give low values 0.989 | S. cerevisiae deletion strains, locus YLR370C, strain arc18, hits give low values 1.01 | S. cerevisiae deletion strains, locus YLR371W, strain rom2, hits give low values 0.977 | S. cerevisiae deletion strains, locus YLR384C, strain iki3, hits give low values 1.03 | S. cerevisiae deletion strains, locus YLR418C, strain cdc73, hits give low values 1.03 | S. cerevisiae deletion strains, locus YML016C, strain PPZ1, hits give low values 1 | S. cerevisiae deletion strains, locus YML032C, strain rad52, hits give low values 1.02 | S. cerevisiae deletion strains, locus YML120C, strain ndi1, hits give low values 1.03 | S. cerevisiae deletion strains, locus YML124C, strain tub3, hits give low values 1.02 | S. cerevisiae deletion strains, locus YMR058W, strain fet3, hits give low values 0.955 | S. cerevisiae deletion strains, locus YMR078C, strain ctf18, hits give low values 1.02 | S. cerevisiae deletion strains, locus YMR125W, strain sto1, hits give low values 1.03 | S. cerevisiae deletion strains, locus YMR129W, hits give low values 1.04 | S. cerevisiae deletion strains, locus YMR205C, strain PFK2, hits give low values 1.09 | S. cerevisiae deletion strains, locus YMR223W, strain ubp8, hits give low values 1 | S. cerevisiae deletion strains, locus YMR231W, strain pep5, hits give low values 1.02 | S. cerevisiae deletion strains, locus YMR263W, strain SAP30, hits give low values 1.03 | S. cerevisiae deletion strains, locus YMR307W, strain GAS1, hits give low values 0.915 | S. cerevisiae deletion strains, locus YNL067W, strain RPL9B, hits give low values 1.02 | S. cerevisiae deletion strains, locus YNL071W, strain lat1, hits give low values 1.05 | S. cerevisiae deletion strains, locus YNL183C, strain NPR1, hits give low values 0.95 | S. cerevisiae deletion strains, locus YNL209W, strain ssb2, hits give low values 0.996 | S. cerevisiae deletion strains, locus YNL233W, strain BNI4, hits give low values 1.04 | S. cerevisiae deletion strains, locus YNL248C, strain rpa49, hits give low values 0.999 | S. cerevisiae deletion strains, locus YNL250W, strain rad50, hits give low values 1.05 | S. cerevisiae deletion strains, locus YNL271C, strain bni1, hits give low values 1 | S. cerevisiae deletion strains, locus YNL298W, strain CLA4, hits give low values 1.02 | S. cerevisiae deletion strains, locus YNL307C, strain MCK1, hits give low values 1.02 | S. cerevisiae deletion strains, locus YNL322C, strain KRE1 (second series), hits give low values 1.07 | S. cerevisiae deletion strains, locus YNL322C, strain KRE1, hits give low values 1.01 | S. cerevisiae deletion strains, locus YNR049C, strain mso1, hits give low values 1.04 | S. cerevisiae deletion strains, locus YNR052C, strain pop2, hits give low values 0.963 | S. cerevisiae deletion strains, locus YOL006C, strain TOP1, hits give low values 1.03 | S. cerevisiae deletion strains, locus YOL012C, strain htz1 1.21 | S. cerevisiae deletion strains, locus YOL147C, strain pex11, hits give low values 1.01 | S. cerevisiae deletion strains, locus YOR001W, strain rrp6, hits give low values 1.03 | S. cerevisiae deletion strains, locus YOR061W, strain CKA2, hits give low values 1.02 | S. cerevisiae deletion strains, locus YOR069W, strain VPS5, hits give low values 1 | S. cerevisiae deletion strains, locus YOR070C, strain gyp1, hits give low values 1.01 | S. cerevisiae deletion strains, locus YOR080W, strain dia2, hits give low values 1.06 | S. cerevisiae deletion strains, locus YOR083W, strain WHI5, hits give low values 1.01 | S. cerevisiae deletion strains, locus YOR106W, strain vam3, hits give low values 1.04 | S. cerevisiae deletion strains, locus YOR136W, strain idh2, hits give low values 1.02 | S. cerevisiae deletion strains, locus YOR144C, strain elg1, hits give low values 1.02 | S. cerevisiae deletion strains, locus YOR184W, strain ser1, hits give low values 1.06 | S. cerevisiae deletion strains, locus YOR231W, strain MKK1, hits give low values 1.01 | S. cerevisiae deletion strains, locus YOR265W, strain rbl2, hits give low values 1.03 | S. cerevisiae deletion strains, locus YOR270C, strain vph1, hits give low values 1.14 | S. cerevisiae deletion strains, locus YOR290C, strain snf2, hits give low values 1.01 | S. cerevisiae deletion strains, locus YOR316C, strain cot1, hits give low values 1.01 | S. cerevisiae deletion strains, locus YPL051W, strain arl3, hits give low values 1.02 | S. cerevisiae deletion strains, locus YPL078C, strain atp4, hits give low values 1.01 | S. cerevisiae deletion strains, locus YPL106C, strain sse1, hits give low values 1 | S. cerevisiae deletion strains, locus YPL240C, strain hsp82, hits give low values 1.04 | S. cerevisiae deletion strains, locus YPL256C, strain CLN2, hits give low values 0.992 | S. cerevisiae deletion strains, locus YPR119W, strain clb2, hits give low values 1.03 | S. cerevisiae deletion strains, locus YPR141C, strain kar3, hits give low values 0.993 | S. cerevisiae deletion strains, locus YPR163C, strain tif3, hits give low values 1.01 | S. cerevisiae deletion strains, locus YPR167C, strain met16, hits give low values 1.02 | S. cerevisiae deletion strains, strain wtn01, hits give low values 1.03 | S. cerevisiae strains, strain wild type, hits give low values 0.998
